Results as given in the supplement of paper PMC10127200.
Where a name gives a salt, the structure may show the parent alone.

Assays:
Experiment in all cases: Euclidean distance of Cell Painting phenotypic profile (signed KS, 77 features) to DMSO centroid (dimensionless distance); 5 or 10 uM (library dependent); higher = stronger phenotypic change vs DMSO (phenoactivity)
Settings in all cases: 48 h
786-O = test system: 786-O
How it was run: (§1)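 Phenoactivity is computed as Euclidean distance to the median vehicle profile. The profiles, drawn from 77 Harmony features scored as signed Kolmogorov-Smirnov statistics versus same-plate vehicle wells, were corrected for plate position, correlation-weighted and replicate-averaged at the top dose. Stained cells were imaged confocally at 20X (9 fields/well) after 48 h with library compounds at 10 or 5 uM, 0.1% DMSO final, in five cancer lines and a healthy fibroblast line.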

A549 = test system: A549
How it was run: as §1

DU145 = test system: DU145
How it was run: as §1

FB = test system: FB
How it was run: as §1

HEPG2 = test system: HEPG2
How it was run: as §1

OVCAR4 = test system: OVCAR4
How it was run: as §1

Row | Structure (SMILES) | Euclidean distance (786-O) | Euclidean distance (A549) | Euclidean distance (DU145) | Euclidean distance (FB) | Euclidean distance (HEPG2) | Euclidean distance (OVCAR4)
1 | CN1CCC(=C2c3ccccc3CC(=O)c3sccc32)CC1 [Ketotifen Fumarate] | 0.851 | 0.639 | 0.639 | 1.17 | 0.589 | 1.2
2 | CCOC(=O)c1c(CSc2ccccc2)n(C)c2cc(Br)c(O)c(CN(C)C)c12 [Arbidol HCl] | 1.37 | 1.41 | 2.16 | 1.38 | 1.34 | 1.63
3 | Cc1ccc(C(=O)Nc2ccc(Oc3cc4cnn(C)c4cc3-c3cn[nH]c3)c(F)c2)c(=O)n1-c1ccc(F)cc1 | 1.83 | 1.59 | 1.22 | 3.01 | 2.28 | 1.67
4 | CC(C)COc1ccc(CNC(=O)N(Cc2ccc(F)cc2)C2CCN(C)CC2)cc1 [Pimavanserin] | 4.02 | 4.29 | 3 | 5.4 | 5.24 | 3.47
5 | CNC(=O)Nc1ccc(-c2nc(N3CC4CCC(C3)O4)c3cnn(C4CCC5(CC4)OCCO5)c3n2)cc1 | 4.15 | 3.37 | 2.25 | 4.69 | 3.38 | 4.35
6 | COC[C@H]1C[C@@H](c2nc(-c3ccc4c(c3)COc3cc5c(ccc6nc([C@@H]7CC[C@H](C)N7C(=O)[C@@H](NC(=O)OC)C(C)C)[nH]c65)cc3-4)c[nH]2)N(C(=O)[C@H](NC(=O)OC)c2ccccc2)C1 [Velpatasvir] | 1.14 | 1.43 | 1.28 | 2.05 | 1.32 | 1.1
7 | COc1cc(-c2ncn(/C=C\C(=O)OC(C)C)n2)cc(C(F)(F)F)c1 | 3.51 | 3.05 | 3.45 | 3.74 | 2.56 | 4.53
8 | O=C(O)CSCC(=O)NC1CCSC1=O (stereo unspecified) [Erdosteine] | 0.988 | 1.09 | 1.06 | 1.07 | 1.27 | 1.1
9 | CN(C)C(=O)N[C@H]1CC[C@H](CCN2CCN(c3cccc(Cl)c3Cl)CC2)CC1 [Cariprazine HCl] | 1.25 | 1.41 | 1.47 | 1.58 | 1.63 | 0.982
10 | COc1cc2c(Oc3ccc(NC(=O)C4(C(=O)Nc5ccc(F)cc5)CC4)cc3F)ccnc2cc1OCCCN1CCOCC1 | 1.39 | 2.06 | 1.35 | 1.52 | 0.94 | 3.97
11 | C=C1C[C@@]2(O)O[C@@]3(C[C@H]2C(C)C)[C@@H](C)CC[C@@H]13 [Curcumol] | 1.06 | 1.43 | 0.943 | 1.3 | 0.814 | 1.43
12 | CS(=O)(=O)CCNCc1ccc(-c2ccc3ncnc(Nc4ccc(OCc5cccc(F)c5)c(Cl)c4)c3c2)o1 [Lapatinib ditosylate monohydrate] | 4.93 | 3.12 | 2.25 | 2.59 | 3.3 | 3.37
13 | CNC[C@H](O)[C@@H](O)[C@H](O)[C@H](O)CO [Meglumine] | 1.78 | 1.75 | 2.13 | 1.59 | 0.652 | 1.67
14 | O=C1Nc2ccc(CN3C(=O)CSC3=O)cc2/C1=C/c1cc(CN2CCOCC2)c[nH]1 | 1.07 | 1.06 | 0.896 | 1.11 | 0.385 | 0.658
15 | CNCCc1ccccn1 [Betahistine mesylate] | 0.848 | 0.566 | 1.17 | 0.999 | 0.422 | 0.933
16 | CC(C)(C#N)c1ccc(N2C(=O)OCc3cnc4ccc(-c5cnc6ccccc6c5)cc4c32)cc1 | 3.92 | 2.98 | 0.959 | 0.992 | 0.996 | 4.19
17 | CCN(CC)CC#CCOC(=O)C(O)(c1ccccc1)C1CCCCC1 (stereo unspecified) [Oxybutynin] | 0.749 | 0.615 | 1.19 | 0.788 | 1.25 | 0.913
18 | CC1(C)[C@@H](O)CC[C@]2(C)[C@H]3C(=O)C=C4[C@@H]5C[C@@](C)(C(=O)O)CC[C@]5(C)CC[C@@]4(C)[C@]3(C)CC[C@@H]12 [Enoxolone] | 1.06 | 0.933 | 0.631 | 0.901 | 0.41 | 1.32
19 | CCCN(CCC)S(=O)(=O)c1ccc(C(=O)O)cc1 [Probenecid] | 1.08 | 0.549 | 1.42 | 0.831 | 0.652 | 1.69
20 | Nc1c(CC(=O)O)cccc1C(=O)c1ccccc1 [Amfenac Sodium Monohydrate] | 1.3 | 0.843 | 0.909 | 1.46 | 0.424 | 1.11
21 | COc1cccc(CCc2ccccc2OCC(CN(C)C)OC(=O)CCC(=O)O)c1 (stereo unspecified) [Sarpogrelate hydrochloride] | 0.73 | 1.36 | 0.739 | 1.27 | 0.99 | 1.63
22 | COc1cc2c3cc1Oc1c(OC)c(OC)cc4c1[C@@H](Cc1ccc(O)c(c1)Oc1ccc(cc1)C[C@@H]3N(C)CC2)N(C)CC4 [Berbamine] | 2.93 | 3.17 | 2.1 | 3.91 | 2.29 | 2.64
23 | CCNC(=O)[C@@H]1CCCN1C(=O)[C@H](CCCNC(=N)N)NC(=O)[C@H](CC(C)C)NC(=O)[C@@H](CC(C)C)NC(=O)[C@H](Cc1ccc(O)cc1)NC(=O)[C@H](CO)NC(=O)[C@H](Cc1c[nH]c2ccccc12)NC(=O)[C@H](Cc1c[nH]cn1)NC(=O)[C@@H]1CCC(=O)N1 [Leuprolide Acetate] | 0.73 | 0.754 | 0.992 | 0.659 | 0.515 | 0.971

Row | Structure (SMILES) | Euclidean distance (786-O) | Euclidean distance (A549) | Euclidean distance (DU145) | Euclidean distance (FB) | Euclidean distance (HEPG2) | Euclidean distance (OVCAR4)
24 | CC(=O)Oc1ccccc1C(=O)Nc1ncc([N+](=O)[O-])s1 [Nitazoxanide] | 1.27 | 1.18 | 1.96 | 1.68 | 1.32 | 1.34
25 | CSc1ccc2c(c1)N(CCC1CCCCN1C)c1ccccc1S2 (stereo unspecified) [Thioridazine hydrochloride] | 2.83 | 2.98 | 2.37 | 3.14 | 3.33 | 2.62
26 | CC1(C)S[C@@H]2[C@H](NC(=O)[C@H](N)c3ccc(O)cc3)C(=O)N2[C@H]1C(=O)O [Amoxicillin trihydrate] | 0.875 | 1 | 0.666 | 0.987 | 0.529 | 1.31
27 | C1COC(NC(C2CC2)C2CC2)=N1 [Rilmenidine Phosphate] | 1.48 | 0.742 | 1.06 | 1.07 | 1.13 | 1.02
28 | O=c1c(-c2ccc(O)cc2)coc2cc(O)cc(O)c12 [Genistein] | 1.75 | 1.52 | 1.14 | 1.28 | 0.498 | 1.13
29 | CCN1CCC[C@H]1CNC(=O)c1cc(S(N)(=O)=O)ccc1OC [Levosulpiride] | 1.03 | 0.793 | 1.14 | 0.991 | 1.73 | 1.77
30 | CO/N=C(\C(=O)N[C@@H]1C(=O)N2C(C(=O)[O-])=C(C[N+]3(C)CCCC3)CS[C@H]12)c1csc(N)n1 [Cefepime Dihydrochloride Monohydrate] | 1.34 | 0.501 | 0.945 | 1.1 | 0.514 | 0.878
31 | C/C1=C2N=C(/C=C3N=C(/C(C)=C4\[N-]C(C(CC(N)=O)C4(C)CCC(=O)NCC(C)OP(=O)([O-])OC4C(CO)OC(n5cnc6cc(C)c(C)cc65)C4O)C4(C)N=C1C(CCC(N)=O)C4(C)CC(N)=O)C(CCC(N)=O)C\3(C)C)C(CCC(N)=O)C/2(C)CC(N)=O.[CH3-].[Co+3] (stereo unspecified) [Methylcobalamin] | 0.89 | 0.91 | 1.12 | 0.99 | 1.02 | 0.959
32 | C[C@H](NC(=O)/C(C#N)=C/c1cccc(Br)n1)c1ccccc1 | 3.27 | 3.07 | 3.01 | 3.17 | 2.6 | 2.17
33 | O=C1NC(=O)/C(=C/c2cccc(C(F)(F)F)c2)S1 | 1.83 | 1.41 | 0.82 | 1.49 | 0.755 | 0.797
34 | CO[C@H]1/C=C/O[C@@]2(C)Oc3c(C)c(O)c4c(c3C2=O)C2=NC3(CCN(CC(C)C)CC3)NC2=C(NC(=O)/C(C)=C\C=C\[C@H](C)[C@H](O)[C@@H](C)[C@@H](O)[C@@H](C)[C@H](OC(C)=O)[C@@H]1C)C4=O [Rifabutin] | 1.26 | 0.759 | 1.51 | 1.08 | 2.11 | 1.35
35 | CCN(CC)CCNC(=O)c1cc(Cl)c(N)cc1OC [Metoclopramide HCl] | 0.662 | 0.513 | 0.62 | 0.54 | 0.614 | 0.647
36 | C[C@@H]1C/C=C/C=C/C=C/C=C/[C@H](O[C@@H]2O[C@H](C)[C@@H](O)[C@H](N)[C@@H]2O)C[C@@H]2O[C@](O)(C[C@@H](O)C[C@H]3O[C@@H]3/C=C/C(=O)O1)C[C@H](O)[C@H]2C(=O)O [Natamycin] | 1.51 | 0.972 | 1.07 | 1.11 | 1.14 | 1.02
37 | Cc1ccc(-c2nc(N)nc3c2nnn3Cc2cccc(CO[C@H]3CCOC3)n2)o1 | 0.843 | 0.446 | 0.81 | 1.32 | 0.731 | 0.627
38 | O=C1NC(=O)/C(=C/c2ccc3nccc(-c4ccncc4)c3c2)S1 | 1.74 | 2.75 | 2 | 1.86 | 0.698 | 2.91
39 | CCN(CC)CCCCNc1ncc2cc(-c3cc(OC)cc(OC)c3)c(NC(=O)NC(C)(C)C)nc2n1 | 3.18 | 1.42 | 2.75 | 3.93 | 1.84 | 1.16
40 | CC#C[C@]1(O)CC[C@H]2[C@@H]3CCC4=CC(=O)CCC4=C3[C@@H](c3ccc(N(C)C)cc3)C[C@@]21C [Mifepristone] | 1.22 | 1.62 | 1.48 | 1.13 | 1.01 | 1.14
41 | C[N+](C)(C)CC(=O)O [Betaine] | 1.1 | 0.84 | 0.542 | 0.947 | 1.41 | 0.81
42 | O=C(NCc1ccccc1)c1csc(Nc2ccncn2)n1 [Thiazovivin] | 1.92 | 1.18 | 2.87 | 2.01 | 1.84 | 1.6
43 | c1cc(CN2CCCNCCNCCCNCC2)ccc1CN1CCCNCCNCCCNCC1 [Plerixafor (AMD3100)] | 0.664 | 1.12 | 0.673 | 0.848 | 0.976 | 1.03
44 | COC(=O)N[C@H](C(=O)N1CC2(CC2)C[C@H]1c1nc(-c2ccc3c(c2)C(F)(F)c2cc(-c4ccc5[nH]c([C@@H]6[C@H]7CC[C@H](C7)N6C(=O)[C@@H](NC(=O)OC)C(C)C)nc5c4)ccc2-3)c[nH]1)C(C)C [Ledipasvir (GS5885)] | 1.65 | 1.83 | 1.33 | 1.94 | 1.09 | 1.18
45 | N[C@H](Cc1ccccc1)C(=O)O [D-Phenylalanine] | 1.65 | 1.05 | 0.814 | 0.864 | 0.733 | 0.852
46 | CNNCc1ccc(C(=O)NC(C)C)cc1 [Procarbazine HCl] | 1.36 | 0.988 | 1.23 | 1.25 | 0.885 | 0.933
